Bioassay records (PubChem BioAssay)
This is a sample that favours compounds with a hit; in the whole collection about 19% have one here.
KB-V1 cytotox: kills drug-selected multidrug resistant KB-V1 cells. AID 1347076. Potency, µM (highest dose often 46.1 µM), hits mostly cytotoxic. hit rate 3.4% among 400,000. KB-V1 MDR cells viability, CellTiter-Glo, 72 h; note: nearly all actives have a fitted effect of over 60% in size
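Luminescent ATP read-out (CellTiter-Glo, 10 min) measures survival of drug-selected KB-V1 MDR cells after 72 h, 37 degrees C compound exposure. Medium: phenol-red-free DMEM, 10% FBS. Values from fitted concentration-response curves.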
TDP1 cell CPT: DT40-hTDP1 cell growth loss with CPT; chicken DT40 Tdp1-/-;hTDP1 cells + 20 nM CPT, ATP luminescence, 48 h; Potency, µM (top dose mostly 46.2 µM), most hits filed as inhibitors; hit rate 12% among 420,000; AID 686979; note: nearly all actives have a fitted effect of over 55% in size
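Chicken DT40 Tdp1-/- cells stably complemented with human TDP1 were seeded at 400 cells/well in medium containing 20 nM camptothecin, exposed to pin-transferred compounds, and grown at 37 °C for at least 48 hr. Viability was read as ATP luminescence.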
TDP1 cell noCPT: qHTS for Inhibitors of human tyrosyl-DNA phosphodiesterase 1 (TDP1): qHTS in cells in absence of CPT | DT40 Tdp1-/- hTDP1 cells, no CPT, ATP luminescence, 48 h | hit rate 15% among 420,000 | AID 686978, 2013 | Potency, µM (titrated, usually from 46.2 µM), hits mostly inhibitors; note: nearly all actives have a fitted effect of over 55% in size
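Growth kinetics read by CellTiter-Glo luminescence after ≥48 hr at 37 °C. Cells: DT40 Tdp1-/- stably carrying human TDP1, 400 per well, compound exposure in the absence of CPT (DMSO vehicle).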
HT1080 IDH1KD tx: kills HT-1080 cells with IDH1 knockdown; HT-1080 IDH1 knockdown viability, ATP luminescence, 48 h; Potency, µM (highest dose often 46.1 µM), hits mostly cytotoxic; hit rate 2% among 360,000; AID 686971
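Viability of IDH1-knockdown HT-1080 fibrosarcoma cells was assessed by CellTiter-Glo after 48 h at 37 °C with titrated compound; concentration-effect curves were classified by fit quality and response size.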
HT1080-NT tox: kills 2HG-producing HT-1080-NT fibrosarcoma cells | HT-1080-NT fibrosarcoma viability, CellTiter-Glo ATP luminescence, 48 h | AID 686970 | Potency, µM (top dose mostly 46.1 µM), hits mostly cytotoxic | hit rate 1.6% among 360,000;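 note: NT is the 2HG producing partner of a matched IDH1 knockdown line; nearly all actives have a fitted effect of over 55% in size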
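Fibrosarcoma NT cells, 750 per well in 5% FBS RPMI, were exposed to compound for 48 hours. Viability: CellTiter-Glo luminescence.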
KB-3-1 tox: kills parental KB-3-1 adenocarcinoma cells. KB-3-1 viability, CellTiter-Glo ATP luminescence, 72 h. Potency, µM (doses to about 46.1 µM), most hits filed as cytotoxic. hit rate 1.4% among 400,000. AID 1347075; note: nearly all actives have a fitted effect of over 60% in size
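Here the drug-naive KB-3-1 line serves as comparator for MDR sub-line selectivity; cells received compound titrations, 72 h at 37 °C, then CellTiter-Glo readout.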
Large screens that a line does not name were inactive. Calls come from the whole dose curve; as a rule, active = well fitted curve in the direction sought with a large enough effect; inconclusive = small, poorly fitted or top-dose-only effect, or another doubt; inactive = no such curve, though single readings can be large; an effect the other way counts as inactive or inconclusive.

Cc1cc(C)n(C(C)CC(=O)NCc2ccc(Cl)cc2)n1 (configuration not stated)	none (no result: HT1080 IDH1KD tx, HT1080-NT tox)
CCN(CC(=O)Nc1ccc2c(c1)OCCO2)C(=O)/C=C/c1cccc(OC)c1OC	none
COc1ccc(C)cc1NC(=O)C1CCCN(c2ncnc3onc(C)c23)C1 (configuration not stated)	TDP1 cell CPT inconclusive, TDP1 cell noCPT 16.4µM (no result: HT1080 IDH1KD tx, HT1080-NT tox)
O=C(Nc1ccc(OC(F)(F)F)cc1)C1CCCCN1S(=O)(=O)c1ccccc1 (configuration not stated)	KB-V1 cytotox inconclusive, TDP1 cell CPT inconclusive, TDP1 cell noCPT 15µM, KB-3-1 tox inconclusive
Cc1ccc2cc(C#N)c(NCc3ccco3)nc2c1	TDP1 cell CPT 23µM, TDP1 cell noCPT inconclusive, HT1080 IDH1KD tx inconclusive
COC(=O)[C@]12CCCCC=C1N(Cc1ccco1)C(=O)[C@H](CC(=O)NCCc1ccccc1OC)C2	TDP1 cell CPT inconclusive, TDP1 cell noCPT inconclusive
CC(=O)N1CCc2cc(NC(=O)C3(C)CCN3CCc3ccccc3)ccc21 (configuration not stated)	KB-V1 cytotox inconclusive, TDP1 cell CPT 21µM, TDP1 cell noCPT 21µM, HT1080 IDH1KD tx inconclusive, HT1080-NT tox inconclusive
COc1ccc(NS(=O)(=O)c2cc(NC(=O)c3ccc(Cl)cc3)ccc2N2CCOCC2)cc1	KB-V1 cytotox 5.8µM, TDP1 cell CPT 2.59µM, TDP1 cell noCPT 2.31µM, HT1080 IDH1KD tx 2.59µM, HT1080-NT tox 2.31µM, KB-3-1 tox inconclusive
Cc1cc(C(=O)N2CCCC(C(=O)c3cccc(C(F)(F)F)c3)C2)nc(C)n1 (configuration not stated)	none
COCCN(Cc1ccco1)C(=O)c1cc2c(Cl)nc3ccc(C)cc3c2s1	TDP1 cell CPT inconclusive, TDP1 cell noCPT inconclusive (no result: HT1080 IDH1KD tx, HT1080-NT tox)
CCOC(=O)c1nnn(CC(=O)N2N=C(c3ccccc3)CC2c2ccccc2)c1C(=O)OCC (configuration not stated)	KB-V1 cytotox inconclusive, TDP1 cell CPT inconclusive, TDP1 cell noCPT 18.4µM
CCC(c1nnnn1-c1ccc2c(c1)OCCO2)N1CCN(C/C=C/c2ccccc2)CC1 (configuration not stated)	KB-V1 cytotox 8.2µM, TDP1 cell CPT inconclusive, TDP1 cell noCPT 13µM
NS(=O)(=O)c1ccc(NC(=O)CSc2nc(Nc3ccccc3)nc(N3CCOCC3)n2)cc1	TDP1 cell CPT 21µM, TDP1 cell noCPT 16µM (no result: KB-V1 cytotox, KB-3-1 tox)
Cc1cc(OCc2cc(C(=O)N3CCC(Oc4cccnc4)CC3)no2)cc(C)c1Cl	KB-V1 cytotox inconclusive, TDP1 cell CPT 13µM, TDP1 cell noCPT 15µM, HT1080 IDH1KD tx inconclusive
CCC(=O)N[C@@H]1CC[C@@H](CCNC(=O)Nc2ccc(F)cc2)O[C@@H]1CO	none
O=C(NCc1ccc(F)cc1)c1cc(-c2ccncc2)nc2ccccc12	KB-V1 cytotox inconclusive, TDP1 cell CPT inconclusive, TDP1 cell noCPT inconclusive, HT1080-NT tox inconclusive
COc1ccc(C(=O)NCC(=O)N/N=C/c2cn[nH]c2-c2ccccc2)cc1	none
Cc1ccc(/C=C/C(=O)N2CCC(Cc3ccccc3)CC2)cc1	KB-V1 cytotox 21µM, TDP1 cell CPT inconclusive, TDP1 cell noCPT inconclusive
C=CCn1c(SCc2ccc(Cl)cc2)nc2cc(C(=O)N3CCC(C(N)=O)CC3)ccc2c1=O	KB-V1 cytotox 25.9µM, TDP1 cell CPT inconclusive, TDP1 cell noCPT inconclusive, KB-3-1 tox inconclusive
COc1cc(C2Nc3ccccc3C(=O)N2Cc2ccccc2)ccc1OCc1ccccc1 (configuration not stated)	TDP1 cell CPT inconclusive, TDP1 cell noCPT inconclusive (no result: HT1080 IDH1KD tx, HT1080-NT tox)
Cc1cccc(C)c1NC(=O)/C(=C/c1ccco1)c1ccccc1	KB-V1 cytotox inconclusive, TDP1 cell CPT 18µM, TDP1 cell noCPT 13µM
COc1ccccc1N1CCN(C(=O)Cn2ncc3ccsc3c2=O)CC1	none (no result: TDP1 cell CPT, TDP1 cell noCPT, HT1080 IDH1KD tx, HT1080-NT tox)
CC(=O)c1ccc(OCc2cc(C(=O)NC(C)c3cnn(C)c3)no2)cc1 (configuration not stated)	none
CCN(CC)c1ccc(-c2nnc(SCC(=O)NCc3ccco3)n2CC)cc1	TDP1 cell CPT inconclusive, TDP1 cell noCPT inconclusive (no result: HT1080 IDH1KD tx, HT1080-NT tox)
COc1cc(/C=C2/SC(=O)N(Cc3ccccc3)C2=O)ccc1OCc1ccncc1	TDP1 cell CPT 16µM, TDP1 cell noCPT 12µM, KB-3-1 tox inconclusive
COc1cc(C(=O)NCCNc2nc3c(C)c(C)ccc3cc2C#N)cc(OC)c1OC	none
CCCNC(=O)c1cnn2c(C(F)F)cc(-c3ccccc3)nc12	TDP1 cell CPT 21µM, TDP1 cell noCPT 21µM (no result: HT1080 IDH1KD tx, HT1080-NT tox)
Cc1cc(C)c2sc(N(CCN(C)C)C(=O)c3c(F)cccc3F)nc2c1	KB-V1 cytotox inconclusive, TDP1 cell noCPT inconclusive, HT1080 IDH1KD tx inconclusive
